Our source for the inhibition values is ChEMBL document CHEMBL1961873, “Compounds: GSK PKIS; Assays: Nanosyn kinase panel” (2012).

The target in experiment [1] is Sphingosine kinase 1 (Homo sapiens) (UniProt Q9NYA1). Particulars: at 1 µM.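 Also: mean SPHK1 inhibition value reported from the GSK PKIS kinase panel screen.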
In experiment [2] the target is T1, Sphingosine kinase 2 (Homo sapiens) (UniProt Q9NRA0).
T1 sequence (whole entry): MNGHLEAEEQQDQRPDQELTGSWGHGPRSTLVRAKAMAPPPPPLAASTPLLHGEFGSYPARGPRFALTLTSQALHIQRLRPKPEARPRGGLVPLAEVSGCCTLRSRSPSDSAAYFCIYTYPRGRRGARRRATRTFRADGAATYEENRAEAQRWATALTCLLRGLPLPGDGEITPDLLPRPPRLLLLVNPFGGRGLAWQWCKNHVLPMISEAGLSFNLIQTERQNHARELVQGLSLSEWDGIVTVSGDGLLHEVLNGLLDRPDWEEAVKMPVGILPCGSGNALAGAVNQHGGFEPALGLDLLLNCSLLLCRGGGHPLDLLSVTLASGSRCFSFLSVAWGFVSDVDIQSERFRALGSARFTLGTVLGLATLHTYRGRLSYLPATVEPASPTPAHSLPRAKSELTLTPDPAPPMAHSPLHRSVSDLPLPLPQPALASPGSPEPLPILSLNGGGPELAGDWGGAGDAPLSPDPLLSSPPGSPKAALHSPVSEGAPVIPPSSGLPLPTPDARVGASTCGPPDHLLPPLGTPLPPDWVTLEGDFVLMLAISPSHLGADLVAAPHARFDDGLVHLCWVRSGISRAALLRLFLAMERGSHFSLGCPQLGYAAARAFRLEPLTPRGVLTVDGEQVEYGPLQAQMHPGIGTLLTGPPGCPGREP
The conditions noted are these: at 0.1 µM.

Experiment [3] addresses T1, Sphingosine kinase 2 (Homo sapiens). Particulars: at 1 µM.
Experiment [4] has as its target Casein kinase II subunit alpha (Homo sapiens) (UniProt P68400). The conditions noted are these: at 0.1 µM.
Experiment [5] shares this target. The conditions noted are these: at 1 µM.
In experiment [6] the target is T2, Inhibitor of nuclear factor kappa-B kinase subunit alpha (Homo sapiens) (UniProt O15111).
T2 sequence (whole entry): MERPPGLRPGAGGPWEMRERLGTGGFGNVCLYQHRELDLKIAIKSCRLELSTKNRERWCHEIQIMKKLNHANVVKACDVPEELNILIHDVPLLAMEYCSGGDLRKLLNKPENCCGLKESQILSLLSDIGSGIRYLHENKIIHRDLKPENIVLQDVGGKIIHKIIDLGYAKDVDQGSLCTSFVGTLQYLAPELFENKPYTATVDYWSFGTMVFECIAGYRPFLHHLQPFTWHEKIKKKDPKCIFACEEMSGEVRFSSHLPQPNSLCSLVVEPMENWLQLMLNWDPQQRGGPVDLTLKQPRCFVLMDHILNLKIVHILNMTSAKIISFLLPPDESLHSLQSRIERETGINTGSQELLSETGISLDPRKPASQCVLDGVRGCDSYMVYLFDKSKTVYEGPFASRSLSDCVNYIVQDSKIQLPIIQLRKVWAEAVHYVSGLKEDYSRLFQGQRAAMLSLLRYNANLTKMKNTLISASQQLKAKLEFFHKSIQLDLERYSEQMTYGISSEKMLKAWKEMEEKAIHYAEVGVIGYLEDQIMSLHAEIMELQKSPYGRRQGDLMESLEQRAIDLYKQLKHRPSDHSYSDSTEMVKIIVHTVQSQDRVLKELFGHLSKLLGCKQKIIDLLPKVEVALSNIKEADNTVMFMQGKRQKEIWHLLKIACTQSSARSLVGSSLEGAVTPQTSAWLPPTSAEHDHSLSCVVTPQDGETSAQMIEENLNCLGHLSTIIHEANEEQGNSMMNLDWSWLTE
The conditions noted are these: at 0.1 µM.

For experiment [7], the target named is T2, Inhibitor of nuclear factor kappa-B kinase subunit alpha (Homo sapiens). The conditions noted are these: at 1 µM.
Experiment [8] has as its target T3, Inhibitor of nuclear factor kappa-B kinase subunit beta (Homo sapiens) (UniProt O14920).
T3 sequence (whole entry): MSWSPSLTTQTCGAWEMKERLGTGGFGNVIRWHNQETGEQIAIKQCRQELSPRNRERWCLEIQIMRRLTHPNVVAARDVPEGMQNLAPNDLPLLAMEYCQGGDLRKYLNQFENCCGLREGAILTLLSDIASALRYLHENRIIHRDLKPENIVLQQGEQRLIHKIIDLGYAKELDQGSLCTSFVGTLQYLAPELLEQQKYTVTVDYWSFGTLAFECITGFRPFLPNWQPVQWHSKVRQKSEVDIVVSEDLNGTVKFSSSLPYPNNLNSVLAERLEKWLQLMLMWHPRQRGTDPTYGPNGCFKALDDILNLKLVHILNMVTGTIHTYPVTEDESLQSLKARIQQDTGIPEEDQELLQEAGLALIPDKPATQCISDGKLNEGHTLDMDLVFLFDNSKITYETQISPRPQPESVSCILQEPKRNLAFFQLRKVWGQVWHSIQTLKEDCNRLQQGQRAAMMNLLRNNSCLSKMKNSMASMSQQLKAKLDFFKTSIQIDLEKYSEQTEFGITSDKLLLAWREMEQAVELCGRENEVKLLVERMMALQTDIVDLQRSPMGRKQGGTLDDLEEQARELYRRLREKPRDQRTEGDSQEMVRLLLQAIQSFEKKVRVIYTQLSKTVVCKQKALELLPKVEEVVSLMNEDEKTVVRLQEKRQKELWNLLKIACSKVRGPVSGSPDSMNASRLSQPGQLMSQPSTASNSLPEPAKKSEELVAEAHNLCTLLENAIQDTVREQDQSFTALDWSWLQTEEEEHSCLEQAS
The conditions noted are these: at 0.1 µM.

The target of experiment [9] is T3, Inhibitor of nuclear factor kappa-B kinase subunit beta (Homo sapiens). Particulars: at 1 µM.
In experiment [10] the target is T4, Inhibitor of nuclear factor kappa-B kinase subunit epsilon (Homo sapiens) (UniProt Q14164).
T4 sequence (whole entry): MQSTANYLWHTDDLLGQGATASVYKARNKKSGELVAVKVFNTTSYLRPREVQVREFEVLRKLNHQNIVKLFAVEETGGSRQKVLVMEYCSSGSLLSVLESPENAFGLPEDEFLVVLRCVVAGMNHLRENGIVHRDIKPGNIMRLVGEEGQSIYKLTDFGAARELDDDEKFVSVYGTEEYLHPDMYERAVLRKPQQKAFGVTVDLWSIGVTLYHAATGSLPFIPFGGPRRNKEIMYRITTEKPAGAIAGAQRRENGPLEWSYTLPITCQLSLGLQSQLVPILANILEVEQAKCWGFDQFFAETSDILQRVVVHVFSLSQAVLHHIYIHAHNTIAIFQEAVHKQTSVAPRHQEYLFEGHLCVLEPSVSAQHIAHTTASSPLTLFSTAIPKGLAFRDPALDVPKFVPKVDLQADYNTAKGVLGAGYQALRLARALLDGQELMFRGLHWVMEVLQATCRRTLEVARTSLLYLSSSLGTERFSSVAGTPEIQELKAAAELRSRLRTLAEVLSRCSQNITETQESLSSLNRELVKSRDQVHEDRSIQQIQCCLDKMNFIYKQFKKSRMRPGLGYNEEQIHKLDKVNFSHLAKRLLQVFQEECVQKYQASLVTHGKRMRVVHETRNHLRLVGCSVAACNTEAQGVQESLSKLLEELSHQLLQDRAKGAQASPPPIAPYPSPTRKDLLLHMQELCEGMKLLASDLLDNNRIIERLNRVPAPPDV
The conditions noted are these: at 0.1 µM.

The target of experiment [11] is T4, Inhibitor of nuclear factor kappa-B kinase subunit epsilon (Homo sapiens). The conditions noted are these: at 1 µM.
The target of experiment [12] is T5, Serine/threonine-protein kinase Nek1 (Homo sapiens) (UniProt Q96PY6).
T5 sequence (whole entry): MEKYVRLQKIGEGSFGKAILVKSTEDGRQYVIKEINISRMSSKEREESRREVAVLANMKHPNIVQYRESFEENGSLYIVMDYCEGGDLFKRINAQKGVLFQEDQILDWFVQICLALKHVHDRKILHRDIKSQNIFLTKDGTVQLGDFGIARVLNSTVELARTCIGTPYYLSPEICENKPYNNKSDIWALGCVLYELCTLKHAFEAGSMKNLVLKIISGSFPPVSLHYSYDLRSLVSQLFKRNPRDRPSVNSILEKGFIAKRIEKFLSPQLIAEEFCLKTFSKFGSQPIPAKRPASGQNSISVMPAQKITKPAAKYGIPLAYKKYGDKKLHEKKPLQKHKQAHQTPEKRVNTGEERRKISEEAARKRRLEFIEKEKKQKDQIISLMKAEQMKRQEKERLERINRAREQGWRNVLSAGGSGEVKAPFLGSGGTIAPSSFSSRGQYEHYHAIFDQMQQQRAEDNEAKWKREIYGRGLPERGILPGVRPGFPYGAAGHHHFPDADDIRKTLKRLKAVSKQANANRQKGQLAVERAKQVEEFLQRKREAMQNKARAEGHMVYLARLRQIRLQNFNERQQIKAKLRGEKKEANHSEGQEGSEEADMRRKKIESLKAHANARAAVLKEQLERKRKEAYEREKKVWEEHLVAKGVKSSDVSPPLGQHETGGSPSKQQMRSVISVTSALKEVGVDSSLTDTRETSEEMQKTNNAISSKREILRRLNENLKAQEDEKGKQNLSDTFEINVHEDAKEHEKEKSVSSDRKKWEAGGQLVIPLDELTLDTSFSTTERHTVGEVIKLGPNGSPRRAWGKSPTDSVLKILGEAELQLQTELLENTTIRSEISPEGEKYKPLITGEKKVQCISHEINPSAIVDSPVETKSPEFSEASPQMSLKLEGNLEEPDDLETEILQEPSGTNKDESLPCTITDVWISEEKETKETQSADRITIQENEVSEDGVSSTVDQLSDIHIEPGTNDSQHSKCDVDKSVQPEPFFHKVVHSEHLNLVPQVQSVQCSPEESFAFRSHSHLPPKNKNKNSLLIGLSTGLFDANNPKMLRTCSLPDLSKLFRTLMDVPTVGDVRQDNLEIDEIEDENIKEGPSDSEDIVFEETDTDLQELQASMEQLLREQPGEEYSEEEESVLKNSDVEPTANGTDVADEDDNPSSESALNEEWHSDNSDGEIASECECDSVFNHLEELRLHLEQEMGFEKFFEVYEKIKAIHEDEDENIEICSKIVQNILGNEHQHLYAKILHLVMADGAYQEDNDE
The conditions noted are these: at 0.1 µM.

In experiment [13] the target is T5, Serine/threonine-protein kinase Nek1 (Homo sapiens). The conditions noted are these: at 1 µM.
Experiment [14] concerns the target T6, Serine/threonine-protein kinase Nek2 (Homo sapiens) (UniProt P51955).
T6 sequence (whole entry): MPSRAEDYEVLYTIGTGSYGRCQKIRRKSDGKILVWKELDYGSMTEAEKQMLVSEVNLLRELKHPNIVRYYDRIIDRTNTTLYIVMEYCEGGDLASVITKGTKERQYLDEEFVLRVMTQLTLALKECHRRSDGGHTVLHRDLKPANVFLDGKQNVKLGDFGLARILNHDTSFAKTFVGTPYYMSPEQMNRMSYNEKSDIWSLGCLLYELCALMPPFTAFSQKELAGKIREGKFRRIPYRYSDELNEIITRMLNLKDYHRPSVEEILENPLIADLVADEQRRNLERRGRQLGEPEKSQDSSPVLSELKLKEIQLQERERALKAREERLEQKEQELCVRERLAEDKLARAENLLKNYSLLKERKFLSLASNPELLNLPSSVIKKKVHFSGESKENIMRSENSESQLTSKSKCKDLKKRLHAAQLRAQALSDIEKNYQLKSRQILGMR
Particulars: at 0.1 µM.

Experiment [15] has as its target T6, Serine/threonine-protein kinase Nek2 (Homo sapiens). The conditions noted are these: at 1 µM.
Experiment [16] has as its target Serine/threonine-protein kinase Nek6 (Homo sapiens) (UniProt Q9HC98). The conditions noted are these: at 0.1 µM.
The target is the same in experiment [17]. Particulars: at 1 µM.
Experiment [18] deals with Serine/threonine-protein kinase Nek7 (Homo sapiens) (UniProt Q8TDX7). The conditions noted are these: at 0.1 µM.
Sequence of Serine/threonine-protein kinase Nek7 (Homo sapiens) (Q8TDX7 whole entry, looked up): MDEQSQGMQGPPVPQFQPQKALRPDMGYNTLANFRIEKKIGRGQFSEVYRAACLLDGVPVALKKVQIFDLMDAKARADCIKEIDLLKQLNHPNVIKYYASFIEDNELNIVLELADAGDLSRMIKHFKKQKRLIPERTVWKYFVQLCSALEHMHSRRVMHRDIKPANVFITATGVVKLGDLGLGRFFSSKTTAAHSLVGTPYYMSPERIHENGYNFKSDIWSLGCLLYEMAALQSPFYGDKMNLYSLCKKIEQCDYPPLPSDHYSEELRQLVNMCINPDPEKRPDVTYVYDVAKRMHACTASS
Experiment [19] shares this target. The conditions noted are these: at 1 µM.
Experiment [20] deals with T7, Serine/threonine-protein kinase Nek9 (Homo sapiens) (UniProt Q8TD19).
T7 sequence (whole entry): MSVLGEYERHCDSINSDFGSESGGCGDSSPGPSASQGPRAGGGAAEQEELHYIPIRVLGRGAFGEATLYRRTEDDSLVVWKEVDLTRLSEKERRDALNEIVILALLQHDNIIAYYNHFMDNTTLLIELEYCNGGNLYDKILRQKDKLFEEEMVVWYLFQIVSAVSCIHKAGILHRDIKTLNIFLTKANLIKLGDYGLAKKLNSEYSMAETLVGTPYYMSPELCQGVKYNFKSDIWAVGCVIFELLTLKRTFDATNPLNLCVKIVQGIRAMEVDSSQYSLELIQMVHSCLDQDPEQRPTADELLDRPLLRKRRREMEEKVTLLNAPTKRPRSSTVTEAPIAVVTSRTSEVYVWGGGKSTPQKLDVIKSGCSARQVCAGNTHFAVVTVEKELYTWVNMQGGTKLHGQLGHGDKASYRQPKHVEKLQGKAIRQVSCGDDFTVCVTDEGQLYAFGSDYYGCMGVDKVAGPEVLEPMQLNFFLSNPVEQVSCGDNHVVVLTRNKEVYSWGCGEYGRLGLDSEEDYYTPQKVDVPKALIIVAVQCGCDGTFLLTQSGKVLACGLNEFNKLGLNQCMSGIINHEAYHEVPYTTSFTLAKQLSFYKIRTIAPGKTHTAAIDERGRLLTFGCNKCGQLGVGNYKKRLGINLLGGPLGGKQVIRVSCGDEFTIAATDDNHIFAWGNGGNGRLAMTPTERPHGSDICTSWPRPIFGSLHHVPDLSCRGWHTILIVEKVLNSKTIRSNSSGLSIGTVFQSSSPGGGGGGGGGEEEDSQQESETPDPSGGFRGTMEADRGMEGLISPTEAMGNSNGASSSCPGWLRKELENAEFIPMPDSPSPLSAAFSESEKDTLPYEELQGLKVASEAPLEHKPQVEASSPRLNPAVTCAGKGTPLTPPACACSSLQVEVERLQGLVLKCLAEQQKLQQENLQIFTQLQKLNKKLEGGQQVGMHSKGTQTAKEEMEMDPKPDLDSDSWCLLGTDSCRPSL
The conditions noted are these: at 0.1 µM.

Sequence of Casein kinase II subunit alpha (Homo sapiens) (P68400 whole entry, looked up): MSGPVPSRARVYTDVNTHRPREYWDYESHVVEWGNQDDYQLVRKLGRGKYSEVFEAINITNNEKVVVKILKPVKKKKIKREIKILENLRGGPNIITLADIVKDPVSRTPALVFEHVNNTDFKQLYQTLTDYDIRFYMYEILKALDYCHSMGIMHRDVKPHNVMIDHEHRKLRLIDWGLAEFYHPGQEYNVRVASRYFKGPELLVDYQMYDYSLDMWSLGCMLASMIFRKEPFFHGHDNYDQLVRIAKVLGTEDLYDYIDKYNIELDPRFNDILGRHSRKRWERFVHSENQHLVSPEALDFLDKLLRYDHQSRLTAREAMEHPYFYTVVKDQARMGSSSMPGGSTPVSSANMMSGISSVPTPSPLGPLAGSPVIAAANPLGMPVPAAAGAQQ
Sequence of Serine/threonine-protein kinase Nek6 (Homo sapiens) (Q9HC98 whole entry): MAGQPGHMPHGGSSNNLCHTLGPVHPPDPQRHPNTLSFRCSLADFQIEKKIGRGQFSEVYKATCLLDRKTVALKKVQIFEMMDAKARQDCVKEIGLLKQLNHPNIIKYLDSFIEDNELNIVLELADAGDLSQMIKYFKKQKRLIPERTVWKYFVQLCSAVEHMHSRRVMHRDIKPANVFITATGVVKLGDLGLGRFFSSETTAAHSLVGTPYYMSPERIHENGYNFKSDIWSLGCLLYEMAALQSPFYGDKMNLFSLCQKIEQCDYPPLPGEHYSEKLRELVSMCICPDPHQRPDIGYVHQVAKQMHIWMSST
Sequence of Sphingosine kinase 1 (Homo sapiens) (Q9NYA1 whole entry): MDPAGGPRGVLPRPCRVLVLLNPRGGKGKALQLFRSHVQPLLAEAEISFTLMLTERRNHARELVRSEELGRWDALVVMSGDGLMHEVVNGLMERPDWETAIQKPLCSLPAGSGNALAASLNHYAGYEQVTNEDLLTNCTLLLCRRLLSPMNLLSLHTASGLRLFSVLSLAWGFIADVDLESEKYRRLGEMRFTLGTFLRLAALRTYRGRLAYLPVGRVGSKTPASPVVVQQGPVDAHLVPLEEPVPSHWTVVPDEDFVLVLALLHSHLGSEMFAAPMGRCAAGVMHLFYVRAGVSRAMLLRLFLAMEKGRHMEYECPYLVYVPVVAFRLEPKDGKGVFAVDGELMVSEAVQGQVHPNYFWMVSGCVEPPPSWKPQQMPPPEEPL

Consider `Cn1c(-c2nonc2N)nc2cnccc21`, for which the inhibition in experiment [1] is 3.87%; in [2], 2.29%; in [3], 0.16%; in [4] it was 1.78%; in [5] it was -1.25%; in [6], 1.72%. Moreover, the inhibition in [7] stood at 7.51%; in experiment [8], 5.29%; in [9], 1.73%; in experiment [10], 6.16%; in experiment [11], 6.44%; in experiment [12] it was 1.82%. Further, the inhibition is 3.22% in experiment [13]; 4.27% in experiment [14]; 3.27% in experiment [15]; 3.89% in experiment [16]; -0.49% in experiment [17]; 3.76% in experiment [18]. Besides, the inhibition in experiment [19] was determined as 3.15%; in experiment [20], 12.2%.

What is called inhibition is the drop in the measured response relative to a control, in per cent.
